Measurements: article PMC13494018

B1: design_607_777643b9-bd23-49d1-80ae-2b1434974efa_640_dldesign_0_cycle1_af2pred (protein)
chain: AETEKKIKELEKKAHDAYQKAAEYYHDKNLKEAGDLYRKAAKLYAEAAKALAKGEEAPKAEEYEAKAKAYEEEAQKLKA
B2: design_607_777643b9-bd23-49d1-80ae-2b1434974efa_649_dldesign_0_cycle1_af2pred (protein)
chain: DAAKAAAKAFAAGAIKLAEKLAKEYPEIAATMKEAIAAAKEAAKLADTDAAAGKAAASAANFTVLEAYAEAKA
B3: design_607_777643b9-bd23-49d1-80ae-2b1434974efa_1068_dldesign_0_cycle1_af2pred (protein)
chain: MKKKASELMHEAYELAALAEAYPENAEEYYKKAKEYGEEAVKEAEKYDPEYGKKAKERAEKVTKRAKEAVEKYKKEK
B4: design_607_777643b9-bd23-49d1-80ae-2b1434974efa_1231_dldesign_0_cycle1_af2pred (protein)
chain: AEEEKKKKEEEKKRTAENKALAYEEAARHAMEQGEKGSPEQRPAAVERAREFAKRAIEADPKKGAELLKEVEAFAAKWEEEA
B5: design_607_777643b9-bd23-49d1-80ae-2b1434974efa_1207_dldesign_0_cycle1_af2pred (protein)
chain: AVAEAAQYAQEARQYAAEAEYLGKKYGKKNKEIKKYAEKAKEAAKKAREAAKKGDLEAAKEYAKKAKELAEKAEELAKKEEE
B6: design_607_777643b9-bd23-49d1-80ae-2b1434974efa_321_dldesign_0_cycle1_af2pred (protein)
chain: SKIYEEKKKEIEEAAEKAKELAKKDPEKGRKYLKEKNKKFKEFVEKLKADPKTKADAEKILKEASKKSAEVYEVIAEEEQKKRRE
B7: design_607_777643b9-bd23-49d1-80ae-2b1434974efa_21_dldesign_0_cycle1_af2pred (protein)
chain: MEVEKLRKKAVEEAKKGGLGTPEEAREKRKKAEELLKEMKKAGATEEEVAKAATEAAEAYVEAKNEKYLKE
B8: design_607_777643b9-bd23-49d1-80ae-2b1434974efa_351_dldesign_0_cycle1_af2pred (protein)
chain: SEEEAKKLAEEAAKKAREAAEEAEKLAKEAEKIGNKKIANKLYAYAERLKNVAESVELHAGDKEYAEKGLEVTEKLRKKAKELYKEAK
B9: design_607_777643b9-bd23-49d1-80ae-2b1434974efa_278_dldesign_0_cycle1_af2pred (protein)
chain: SSLTLEASKKSGEAYFLLNEAEFLAKKKGDEETAKKAEEARKKLKEKLDAAKTGAEKLAAALEGLKEAEKIYKEALE
B10: design_607_777643b9-bd23-49d1-80ae-2b1434974efa_981_dldesign_0_cycle1_af2pred (protein)
chain: MAEEAKKKLEQAAKLMAIAYETLAAGERGLATPEELKEAAKKAEEAAKLAKEVGKVTPEKEYYEKAAKRAEKVAKRLKELAKKIEE
B11: design_607_777643b9-bd23-49d1-80ae-2b1434974efa_280_dldesign_0_cycle1_af2pred (protein)
chain: GAEKEKAEKIAKEKLAEGKKLAEEAKKGTPEEAKKKRKEFLEELKKLAKEGTPYLAKLLAKVAAEVSEAFAEAYAEALRK
B12: design_607_777643b9-bd23-49d1-80ae-2b1434974efa_1238_dldesign_0_cycle1_af2pred (protein)
chain: SLKEALLEEAKEAIKAAKAGDASKVAAETLEMRSAAEALAKDDEEAKKFAEKTRKALELLRKDPEKGLKYAEEVAKEIIKAIE
B13: design_607_777643b9-bd23-49d1-80ae-2b1434974efa_529_dldesign_0_cycle1_af2pred (protein)
chain: NLGEKASKATKVLVDAAKEIAKKAGEEAKAKAAAALVTLFSLFEDPEKAAKEAKALVPEKAKPIVEKAAKEADKLLN
B14: design_607_777643b9-bd23-49d1-80ae-2b1434974efa_139_dldesign_0_cycle1_af2pred (protein)
chain: NEEQKKLAEEAIEEIKRLQEKAFDAVGAGDIEEAKKYLEEMEKVAKETAAKVPPEYAKKVLEALEKAKKAVESAIKAAEENEK
B15: design_607_777643b9-bd23-49d1-80ae-2b1434974efa_37_dldesign_0_cycle1_af2pred (protein)
chain: SSNKETADAIRDAVKAAQEVGKLAKEKLSPEEAKAVADELNKAIFDLVDTAASEGVDGAKAAAADVKAKVEKLKKEIAAKAAAA
B16: design_607_777643b9-bd23-49d1-80ae-2b1434974efa_1186_dldesign_0_cycle1_af2pred (protein)
chain: KEAEIKAEAQALIDAVRAAAAAAVALAADPAAARALLTAAIGKVLEGSKEAASLALPEAVAIAREAGAAAEAAHAAAA
B17: design_607_777643b9-bd23-49d1-80ae-2b1434974efa_648_dldesign_0_cycle1_af2pred (protein)
chain: SEEERRRREEAYRELSEALREARELGKRLKEAGADPEVIKRLSELLAEISETLAELRAGLANEEEIERAKEAAREALELAREELERL
B18: design_607_777643b9-bd23-49d1-80ae-2b1434974efa_839_dldesign_0_cycle1_af2pred (protein)
chain: AAAAAKAQADAILADAKAKAAEALKKDPKTGAEEAAKIYRAAAAKLRALGAEVADDPEAVAYLSKVAAELYELAAEYASKAARL
B19: design_607_777643b9-bd23-49d1-80ae-2b1434974efa_665_dldesign_0_cycle1_af2pred (protein)
chain: MKETEEEIKKIEEEAKELAEKGKEKSVEEFKKEMVKFIFSLADEGAHPEAISSAARIAKESYEKLKKKEEEEKK

molecular target: VTCN1, Q7Z7D3
Sequence (Q7Z7D3 whole entry): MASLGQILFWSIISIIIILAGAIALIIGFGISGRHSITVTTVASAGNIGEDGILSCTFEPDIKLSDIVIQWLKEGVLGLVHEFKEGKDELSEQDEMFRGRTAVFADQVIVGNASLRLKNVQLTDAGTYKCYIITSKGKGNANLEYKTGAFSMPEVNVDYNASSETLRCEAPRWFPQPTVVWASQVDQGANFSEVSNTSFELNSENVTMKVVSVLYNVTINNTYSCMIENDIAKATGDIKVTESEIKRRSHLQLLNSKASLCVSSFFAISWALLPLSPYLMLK

Binding in a display sort, inactive:
B1 not found
B2 not found
B3 not found
B4 not found
B5 not found
B6 not found
B7 not found
B8 not found
B9 not found
B10 not found
B11 not found
B12 not found
B13 not found
B14 not found
B15 not found
B16 not found
B17 not found
B18 not found
B19 not found
